The list is not random: actives were taken first. Their share in the collection is about 2.4%.
EP2 mod: modulators of human EP2 prostaglandin E2 receptor; EP2-expressing cells, cAMP HTRF FRET, PGE2 co-stimulation; induction, % at 25 µM; actives 0.83% (n = 260,000);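 active = compounds whose cAMP rise, as percent of the full-agonist control response, exceeds 60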;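 also: rat C6 glioma line stably carrying human EP2 under a CMV promoter; the protocol text gives 20 µM as final concentration; 100% = response of wells given 1 µM PGE2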
PGE2 EP2 inh: blocks the human prostaglandin E2 receptor EP2 | inhibition, % at 25 µM | actives 0.52% (n = 260,000) | C6 glioma cells expressing human EP2, cAMP TR-FRET; cells stimulated with saturating PGE2 | AID 1422 | P43116;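 active = percent inhibition above 40 after rounding to a whole number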;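 also: rat C6 glioma host cells with rolipram phosphodiesterase inhibitor present; the protocol text gives 20 µM as final concentration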
INS promoter inh: TRM-6 insulin promoter activity inhibition; TRM-6 cells (human fetal islet line), insulin promoter-eGFP reporter, imaging; reporter expression induced with tamoxifen; inhibition, % at 2 µM; actives 0.9% (n = 130,000); AID 1273;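 active = inhibition above the mean plus 3 SD, with well images judged a real hit on visual review, cut at about 60% in these data, passing the limit was not always enough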
S1P4 antag: human S1P4 receptor antagonism. actives 0.26% (n = 220,000). AID 1510. O95977. inhibition, % at 4.98 µM. S1P4-expressing cells, antagonist mode, reporter read-out; in the data active = inhibition above about 29%;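 also: 0% = wells stimulated with agonist and 100% = vehicle wells without agonist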
Target sequence (O95977 whole entry, looked up): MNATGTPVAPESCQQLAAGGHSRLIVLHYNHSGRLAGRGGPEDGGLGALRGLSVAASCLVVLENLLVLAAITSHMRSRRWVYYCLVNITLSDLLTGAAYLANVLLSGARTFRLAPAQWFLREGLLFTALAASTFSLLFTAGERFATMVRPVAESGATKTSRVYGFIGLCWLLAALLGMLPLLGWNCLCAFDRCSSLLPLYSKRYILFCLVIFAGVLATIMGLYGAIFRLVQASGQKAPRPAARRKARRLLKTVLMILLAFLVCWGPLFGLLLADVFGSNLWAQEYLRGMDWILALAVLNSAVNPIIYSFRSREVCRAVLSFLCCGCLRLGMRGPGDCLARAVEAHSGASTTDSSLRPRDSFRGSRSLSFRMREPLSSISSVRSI
S1P3 antagonist: blocks the human S1P3 receptor; actives 0.27% (n = 170,000); AID 485; inhibition, % at 4.98 µM; Q99500; CHO S1P3 NFAT-BLA reporter, FRET fluorescence, antagonist mode;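 active = inhibition above the plate cutoff, the mean inhibition of test wells on that plate plus 3 SD, cut at about 28% in these data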;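 also: cells challenged with S1P at its EC80 of 0.8 µM; blue over green emission ratio from cleaved BLA substrate after 4 h stimulation; 0% = S1P-stimulated wells and 100% = unstimulated DMSO-only wells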
S1P4 agonist: human S1P4 receptor agonism | O95977 | S1P4-expressing cell line, agonist reporter assay | activation, % at 4.98 µM | actives 0.35% (n = 220,000) | AID 1509; in the data active = activation above about 11%;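 also: 0% = DMSO vehicle and 100% = reference agonist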
S1P4 antag cf: human S1P4 antagonism, confirmation | AID 1524 | inhibition, % at 4.98 µM | actives 71% (n = 520) | S1P4-expressing cell line, antagonist mode, reporter read-out | shares compounds with S1P4 antag; in the data active = inhibition above about 30%
S1P1 antagonist: human S1P1 antagonism as S1P4 antagonist counter-screen; cell-based S1P1 antagonist counterscreen, inhibition; inhibition, % at 4.98 µM; AID 1564; shares compounds with S1P4 antag; actives 37% (n = 520); in the data active = inhibition above about 40%;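 also: receptor stimulated with S1P near its EC80; 0% = agonist stimulated wells and 100% = vehicle only wells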
* marks the source's active call; other numbers are inactive results; i = inactive; nt = no result given.

SMILES | EP2 mod | PGE2 EP2 inh | INS promoter inh | S1P4 antag | S1P3 antagonist | S1P4 agonist | S1P4 antag cf | S1P1 antagonist
O=C(NCc1cccnc1)/C(=C\c1ccc(-c2ccc(Br)cc2)o1)S(=O)(=O)c1ccccc1 | 8 | 7 | 4 | 52* | 22 | 1 | 106* | 64*
Cc1nnc(N2C(=O)C(O)=C(C(=O)c3ccco3)C2c2ccc(F)cc2)s1 (stereo unspecified) | 20 | 17 | nt | -21 | 6 | -1 | nt | nt
Cc1ccc(NC(=O)C2=C(c3ccccc3)S(=O)(=O)CCS2(=O)=O)cc1 | -87 | 37 | -52 | 45* | 0 | -2 | 108* | 5
COc1ccc(-c2ccnc3nc(Sc4ncc(C(F)(F)F)cc4Cl)nn23)cc1 | 2 | 6 | nt | 61* | nt | -1 | 1 | 21
CCC(=O)OCCNc1cc(Sc2nc3ccccc3[nH]2)c2nonc2c1[N+](=O)[O-] | -4 | 8 | -37 | 36* | 2 | 1 | 110* | 7
Cc1ccccc1NC(=O)CCN1CCCC(C)C1 (stereo unspecified) | 0 | 18 | nt | nt | nt | nt | nt | nt
O=C(CSc1nnnn1C1CCCCC1)NC1CCCCC1 | -36 | 6 | nt | nt | nt | nt | nt | nt
CC1=CC(=O)C=C(C)C1=NOS(=O)(=O)c1ccccc1 | -25 | 56* | i | 33* | nt | 1 | 98* | 19
CCn1c(N2CCC(C(=O)NCc3ccc(OC)cc3)CC2)nc2ccccc21 | -29 | nt | nt | nt | nt | nt | nt | nt
CC(=O)C1=C(O)C(=O)N(C)C1c1ccccc1Cl (stereo unspecified) | 9 | 7 | nt | nt | nt | nt | nt | nt
CCc1cc2c(C)ccc(C)c2nc1SCC(=O)NNC(C)=O | 16 | 13 | nt | nt | nt | nt | nt | nt
CC1CCCN(c2nc3c(c(=O)[nH]2)CCN(Cc2cccnc2)C3)C1 (stereo unspecified) | 6 | nt | nt | nt | nt | nt | nt | nt
O=C(CN1CCCCC1)Nc1ccc(Cl)c(Cl)c1 | -54 | 25 | nt | nt | nt | nt | nt | nt
C=C(C)Cn1c(SCC)nc2ccccc2c1=O | 57 | 15 | -14 | -5 | 2 | 1 | nt | nt
N#CC(C#N)=C1C=CC=CN1/C(=C\c1ccco1)C(=O)c1ccccc1 | -87 | 16 | nt | 66* | -7 | -1 | 116* | 119*
CN1c2ccccc2Oc2nnc(N3CCN(Cc4ccccc4)CC3)cc21 | -49 | 7 | nt | 33* | -10 | 2 | 25 | 15
COc1ccccc1C(c1nnnn1C(C)(C)C)N1CCCCCC1 (stereo unspecified) | 25 | 10 | -18 | 32* | 22 | -5 | 1 | -19
Cc1ccc(-n2ncc(Br)c(Br)c2=O)cc1 | 15 | 26 | -400 | 103* | 1 | 2 | 117* | 37
Cn1cnc([N+](=O)[O-])c1S(=O)(=O)c1cccc(Cl)c1 | -34 | 12 | 31 | 48* | -11 | 4 | 47* | 63*
CC(=O)c1ccccc1OCC(O)Cn1ccnc1C (stereo unspecified) | -11 | 6 | nt | nt | nt | nt | nt | nt
Oc1ccccc1C1CC(c2cccs2)=NC(c2cccc(Br)c2)N1 (stereo unspecified) | 33 | 6 | 18 | 30* | -1 | 2 | 43* | 20
N#CCSc1nnc(SCC#N)s1 | 21 | 2 | nt | 32* | 6 | 0 | 15 | 2
NCC(O)COCc1ccco1 (stereo unspecified) | -64 | 5 | nt | nt | nt | nt | nt | nt
S=c1[nH]nc(-c2cc(-c3ccccc3)n[nH]2)n1/N=C/C(Br)=C/c1ccccc1 | 1 | 12 | nt | 35* | -4 | 0 | 66* | 24
Cn1cccc1C(=O)NC(=O)COC(=O)C12CC3CC(CC(O)(C3)C1)C2 | -3 | 6 | 9 | 33* | nt | -3 | 3 | 5
SMILES | EP2 mod | PGE2 EP2 inh | INS promoter inh | S1P4 antag | S1P3 antagonist | S1P4 agonist | S1P4 antag cf | S1P1 antagonist
CCN(CC)c1ccc(/C=N/Nc2nc3ccccc3[nH]2)cc1 | -78 | 7 | 47 | 37* | 11 | 0 | 110* | 81*
CCOC(=O)CC(=O)CSc1nc2c(C)c(C)ccc2cc1CC | 52 | 9 | nt | nt | nt | nt | nt | nt
CCc1ccccc1-n1c(SCC(=O)NC(C)CC)nnc1-c1ccccn1 (stereo unspecified) | -4 | 9 | nt | nt | nt | nt | nt | nt
C=CCN1C(c2ccccc2)=CS/C1=C(\C#N)c1nnc2n1CCCCC2 | 27 | 5 | nt | -5 | -26 | 0 | nt | nt
C=CCc1cccc(/C=N/c2ncccc2O)c1O | 43 | 9 | 10 | 2 | 26 | 0 | nt | nt
CCOC(=O)Cn1nc(C)c(NC(=O)COc2ccc([N+](=O)[O-])c(C)c2)c1C | -4 | 5 | -29 | 40* | -9 | 1 | 2 | 24
Cc1ccc(-c2nc(NC(=O)C(C)(C)C)sc2C)cc1 | -44 | 7 | nt | nt | nt | nt | nt | nt
COc1ccc(N=Nc2n(C)c3ccccc3[n+]2C)cc1 | -5 | 11 | nt | 30* | -45 | -1 | 0 | 35
Cc1ccc(-c2nc(NC(=O)c3nn(C)cc3[N+](=O)[O-])sc2C)cc1C | -29 | nt | -137 | 87* | nt | 1 | 115* | -29
c1cc2c3c(cccc3c1)NC1(CCCCCC1)N2 | -27 | 7 | 19 | 1 | 0 | 0 | nt | nt
Cc1c(C#N)c2ccccc2n1CC(=O)N1CCCCC1 | -10 | 12 | nt | nt | nt | nt | nt | nt
CCOc1ccc(C(c2c(C)[nH][nH]c2=O)c2c(C)[nH][nH]c2=O)cc1OC | 16 | 24 | 39 | -1 | nt | -2 | nt | nt
CC(C)Cc1cc(C(=O)NCc2cccnc2)no1 | -3 | 6 | nt | -17 | nt | -1 | nt | nt
O=C(CN1C(=O)c2cccc3cccc1c23)Nc1ccc2c(c1)OCCO2 | -39 | 16 | nt | nt | nt | nt | nt | nt
CC(C)c1nnc(NC(=O)CCS(=O)(=O)c2nc(-c3cccs3)cc(C(F)(F)F)n2)s1 | 4 | 15 | nt | 50* | -3 | -2 | 109* | 54*
O=C(/C=C/c1ccccc1[N+](=O)[O-])c1ccccc1Br | 24 | 7 | 18 | 36* | -6 | -1 | 79* | 28
O=C(N/N=C/C(Br)=C/c1ccccc1)c1n[nH]c2c1CCC2 | -6 | 2 | nt | 32* | nt | -2 | 46* | 82*
O=C(Nc1ccccc1)Nc1cc(OCC(F)(F)F)cc(OCC(F)(F)F)c1 | -16 | 0 | 45 | 101* | -5 | -1 | 112* | -6
Clc1ccc(-c2cc3ccccc3nc2N2CCOCC2)cc1 | 54 | 7 | -55 | 7 | 8 | 1 | nt | nt
COCCCNC(=O)c1c(O)c2cc(OC)c(OC)cc2[nH]c1=O | -9 | 8 | nt | nt | nt | nt | nt | nt
COc1ccc(C(=O)/C(=C\c2ccco2)N2C=CC=CC2=C(C#N)C#N)cc1 | 13 | 10 | -6 | 70* | nt | -3 | 117* | 41*

Source: PubChem
